In assay [1] the target is Thyrotropin receptor (Homo sapiens) (UniProt P16473). Nature of the assay: qHTS Assay for Antagonists of the Thyroid Stimulating Hormone Receptor (AID 488980). Note: series mostly up to about 58 µM; 0% is about no effect. A digest of the protocol:
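Inhibition of TSH-stimulated cAMP accumulation was quantified by homogeneous time-resolved FRET in TSHR-transfected HEK293 cells. Agonist: TSH, 4 nM final (EC80).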

The target of assay [2] is D(1A) dopamine receptor (Homo sapiens) (UniProt P21728). Nature of the assay: HTS Assay for Allosteric Agonists of the Human D1 Dopamine Receptor: Primary Screen for Agonists (AID 488981). Note: 0% is about no effect. In short, it runs like this:
(§1)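 Tetracycline-induced HEK293 Trex D1 cells with forced coupling to calcium, loaded with no-wash calcium dye; kinetic fluorescence read 180 s after compound addition for agonism, then a further 180 s after an EC20 dopamine challenge for potentiation.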

For assay [3] the target is unchanged. The experiment in a line: HTS Assay for Allosteric Agonists of the Human D1 Dopamine Receptor: Primary Screen for Potentiators (AID 488982). Note: 0% is about no effect. In short, it runs like this: as §1
The target is the same in assay [4]. The experiment in a line: HTS Assay for Allosteric Agonists of the Human D1 Dopamine Receptor: Primary Screen for Antagonists (AID 488983).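 Note: calcium flux response to an EC80 dopamine challenge measured with no-wash dye; % is set by controls: 0 for no effect and ±100 for the full control effect; nearly all actives have a fitted effect of over 65% in size.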 In short, it runs like this:
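Screening of inducible HEK293 T-REx D1 cells: compound first, EC80 dopamine 180 s later, each phase read kinetically for calcium over 180 s.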

Assay [5] in a line: Validation screen for small molecules that induce genotoxicity in human embryonic kidney (HEK293T) cells expressing luciferase-tagged ELG1 (AID 493106). Note: 0% is about no effect. In short, it runs like this: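 Reporter-gene quantitative HTS in HEK293T cells carrying luciferase-tagged ELG1, whose level climbs under genotoxic stress. Compound exposure lasts 16 hr at 37 °C before luciferase detection.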

In assay [6] the target is ATPase family AAA domain-containing protein 5 (Homo sapiens) (UniProt Q96QE3). The experiment in a line: Validation screen for small molecules that inhibit ELG1-dependent DNA repair in human embryonic kidney (HEK293T) cells expressing luciferase-tagged ELG1 (AID 493107). Note: nearly all actives have a fitted effect of over 70% in size. Note: potency is the fitted concentration of half-maximal effect. A digest of the protocol:
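Quantitative HTS in HEK293T cells carrying luciferase-tagged ELG1, stimulated with 5-fluorouridine alongside compound for 16 hr. Loss of luciferase signal marks inhibition of ELG1 response.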

The target of assay [7] is Thyrotropin-releasing hormone receptor (Homo sapiens) (UniProt P34981). The experiment in a line: qHTS for Small Molecule Agonists and Allosteric Enhancers of Human TRH Receptor: Validation Screen for Agonists (AID 493127;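 active = calcium activation more than 3 SD above the typical response in the agonist read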;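 note: intracellular calcium rise by fluo-8 fluorescence before TRH EC20 addition; 0% is about no effect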). The conditions noted are these: TRH receptor agonist cell assay; at 2 µM; stronger effect = higher value. In short, it runs like this: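 Gq-coupled calcium mobilization in TRHR cells after compound addition, monitored kinetically with fluo-8 dye on an FDSS reader.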
Thyrotropin-releasing hormone receptor (Homo sapiens), sequence (P34981 whole entry, looked up): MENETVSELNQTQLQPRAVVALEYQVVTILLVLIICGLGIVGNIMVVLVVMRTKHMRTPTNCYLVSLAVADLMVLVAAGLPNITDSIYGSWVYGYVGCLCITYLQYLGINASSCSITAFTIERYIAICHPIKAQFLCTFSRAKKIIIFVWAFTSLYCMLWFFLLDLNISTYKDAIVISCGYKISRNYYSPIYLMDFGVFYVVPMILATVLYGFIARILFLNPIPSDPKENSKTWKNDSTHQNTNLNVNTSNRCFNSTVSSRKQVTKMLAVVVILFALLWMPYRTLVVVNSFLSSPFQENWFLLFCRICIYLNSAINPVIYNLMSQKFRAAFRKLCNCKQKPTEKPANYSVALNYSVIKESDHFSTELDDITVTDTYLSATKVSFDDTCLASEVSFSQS

Assay [8] in a line: Nrf2 qHTS screen for inhibitors: Validation (AID 493153; active = well fitted inhibition curve with a large enough effect in the main read-out, with a control signal flat, not every such curve was filed as active). The note with it: Potency: luciferase luminescence; viability change: measured here: cytotoxicity max response. In short, it runs like this:
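Dose-response validation uses reporter A549 cells with firefly luciferase under an antioxidant response element. Compounds stay on cells 18-24 h at 37°C, and luminescence indicates Nrf2-driven transcription.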

For assay [9], the target named is Tyrosyl-DNA phosphodiesterase 1 (Homo sapiens) (UniProt Q9NUW8). The experiment in a line: Confirmation Assay for Inhibitors of Tyrosyl-DNA Phosphodiesterase (TDP1) (AID 489007). Note: potency is the fitted concentration of half-maximal effect; nearly all actives have a fitted effect of over 40% in size. The note with it: recombinant human TDP1 enzymatic activity, dose-response. A digest of the protocol:
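Confirmation of primary-screen follow-ups in a qHTS format. Substrate cleavage by Tdp1 (1 nM) of a 3'-phosphotyrosine-FITC, 5'-biotin oligo (15 nM) was monitored as decreased AlphaScreen signal after a 5 min room-temperature reaction.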

Structures are written as SMILES. Results filed as inconclusive are left out. Activity calls are given as the source filed them. Unless noted, calls come from the whole dose curve; as a rule, active = well fitted curve in the direction sought with a large enough effect; inconclusive = small, poorly fitted or top-dose-only effect, or another doubt; inactive = no such curve, though single readings can be large; an effect the other way counts as inactive or inconclusive.

The text below walks through data of PubChem BioAssay (NCATS).

ATPase family AAA domain-containing protein 5 (Homo sapiens), sequence (Q96QE3 whole entry, looked up, the tested form may be a part): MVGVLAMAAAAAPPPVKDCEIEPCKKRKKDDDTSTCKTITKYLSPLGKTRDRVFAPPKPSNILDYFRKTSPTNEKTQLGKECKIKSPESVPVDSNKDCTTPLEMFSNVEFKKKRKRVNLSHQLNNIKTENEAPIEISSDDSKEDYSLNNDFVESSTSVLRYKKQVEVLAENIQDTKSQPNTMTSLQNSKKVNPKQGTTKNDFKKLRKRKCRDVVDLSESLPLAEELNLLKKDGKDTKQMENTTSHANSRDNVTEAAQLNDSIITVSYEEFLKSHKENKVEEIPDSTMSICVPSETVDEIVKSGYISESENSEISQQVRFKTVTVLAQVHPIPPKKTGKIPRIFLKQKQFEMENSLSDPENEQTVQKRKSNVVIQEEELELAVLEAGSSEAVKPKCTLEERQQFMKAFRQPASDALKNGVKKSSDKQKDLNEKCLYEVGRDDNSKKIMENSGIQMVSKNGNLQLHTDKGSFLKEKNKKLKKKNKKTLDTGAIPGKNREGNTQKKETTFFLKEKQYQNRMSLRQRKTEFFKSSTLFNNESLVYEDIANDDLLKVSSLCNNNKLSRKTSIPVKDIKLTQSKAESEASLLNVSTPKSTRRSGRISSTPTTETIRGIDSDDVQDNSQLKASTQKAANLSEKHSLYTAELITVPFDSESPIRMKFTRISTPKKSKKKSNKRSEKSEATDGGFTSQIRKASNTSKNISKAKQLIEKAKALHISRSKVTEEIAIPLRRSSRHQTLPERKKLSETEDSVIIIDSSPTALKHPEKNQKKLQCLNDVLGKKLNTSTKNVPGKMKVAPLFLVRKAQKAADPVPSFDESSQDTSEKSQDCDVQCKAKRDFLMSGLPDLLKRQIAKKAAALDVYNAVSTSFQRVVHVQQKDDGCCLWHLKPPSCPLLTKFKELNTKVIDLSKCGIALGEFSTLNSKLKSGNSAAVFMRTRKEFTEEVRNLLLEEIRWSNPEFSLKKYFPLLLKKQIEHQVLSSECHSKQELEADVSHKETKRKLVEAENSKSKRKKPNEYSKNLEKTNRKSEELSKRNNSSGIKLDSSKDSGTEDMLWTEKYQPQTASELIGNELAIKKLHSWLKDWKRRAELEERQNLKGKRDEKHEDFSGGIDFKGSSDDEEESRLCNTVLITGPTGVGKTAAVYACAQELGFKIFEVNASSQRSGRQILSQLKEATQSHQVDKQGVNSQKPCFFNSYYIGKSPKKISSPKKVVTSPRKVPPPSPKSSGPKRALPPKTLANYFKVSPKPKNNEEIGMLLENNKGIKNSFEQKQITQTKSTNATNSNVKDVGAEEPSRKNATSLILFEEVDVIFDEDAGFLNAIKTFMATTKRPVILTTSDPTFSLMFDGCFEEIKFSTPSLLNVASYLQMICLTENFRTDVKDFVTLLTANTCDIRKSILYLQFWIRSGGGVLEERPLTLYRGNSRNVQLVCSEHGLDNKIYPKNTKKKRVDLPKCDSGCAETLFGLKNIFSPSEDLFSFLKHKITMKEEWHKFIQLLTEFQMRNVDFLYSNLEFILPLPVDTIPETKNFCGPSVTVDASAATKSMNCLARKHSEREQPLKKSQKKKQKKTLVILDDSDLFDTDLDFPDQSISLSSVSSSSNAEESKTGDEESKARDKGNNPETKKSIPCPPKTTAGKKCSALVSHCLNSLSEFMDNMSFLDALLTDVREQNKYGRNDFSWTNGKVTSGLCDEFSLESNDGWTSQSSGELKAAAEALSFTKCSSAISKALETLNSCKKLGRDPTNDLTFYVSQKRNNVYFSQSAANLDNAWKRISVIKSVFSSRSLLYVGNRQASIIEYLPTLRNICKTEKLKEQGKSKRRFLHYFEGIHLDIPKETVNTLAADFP
Thyrotropin receptor (Homo sapiens), sequence (P16473 whole entry, looked up): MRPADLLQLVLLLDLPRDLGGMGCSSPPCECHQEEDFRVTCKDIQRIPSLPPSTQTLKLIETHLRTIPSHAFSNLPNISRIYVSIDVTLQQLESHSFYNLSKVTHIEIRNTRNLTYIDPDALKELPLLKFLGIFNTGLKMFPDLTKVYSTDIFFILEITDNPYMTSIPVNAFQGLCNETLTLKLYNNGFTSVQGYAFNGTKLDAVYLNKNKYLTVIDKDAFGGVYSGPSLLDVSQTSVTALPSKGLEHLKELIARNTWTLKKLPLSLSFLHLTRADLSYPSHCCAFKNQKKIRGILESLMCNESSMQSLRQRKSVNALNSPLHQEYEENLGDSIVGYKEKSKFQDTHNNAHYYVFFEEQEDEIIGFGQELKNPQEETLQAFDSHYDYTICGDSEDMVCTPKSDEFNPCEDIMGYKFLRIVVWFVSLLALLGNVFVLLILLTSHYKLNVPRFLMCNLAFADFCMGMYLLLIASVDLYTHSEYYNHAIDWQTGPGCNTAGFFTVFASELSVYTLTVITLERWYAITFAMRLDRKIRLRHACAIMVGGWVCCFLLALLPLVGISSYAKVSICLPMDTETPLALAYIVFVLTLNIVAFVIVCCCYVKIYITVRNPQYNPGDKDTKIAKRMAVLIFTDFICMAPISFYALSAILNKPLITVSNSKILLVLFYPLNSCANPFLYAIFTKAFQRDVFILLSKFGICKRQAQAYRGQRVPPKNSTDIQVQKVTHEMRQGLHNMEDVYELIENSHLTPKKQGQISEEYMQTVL
D(1A) dopamine receptor (Homo sapiens), sequence (P21728 whole entry, looked up): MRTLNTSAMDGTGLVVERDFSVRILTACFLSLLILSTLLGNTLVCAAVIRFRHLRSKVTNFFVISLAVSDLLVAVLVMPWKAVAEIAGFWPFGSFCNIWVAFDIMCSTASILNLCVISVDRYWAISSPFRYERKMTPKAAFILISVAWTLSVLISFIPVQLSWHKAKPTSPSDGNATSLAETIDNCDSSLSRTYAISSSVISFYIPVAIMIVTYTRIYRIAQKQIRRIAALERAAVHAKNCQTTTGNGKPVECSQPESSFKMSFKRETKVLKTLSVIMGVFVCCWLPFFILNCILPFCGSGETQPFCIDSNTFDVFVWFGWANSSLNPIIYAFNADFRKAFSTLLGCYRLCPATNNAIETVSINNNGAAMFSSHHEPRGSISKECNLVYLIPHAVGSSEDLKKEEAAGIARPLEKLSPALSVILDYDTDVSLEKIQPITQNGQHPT
Tyrosyl-DNA phosphodiesterase 1 (Homo sapiens), sequence (Q9NUW8 whole entry, looked up): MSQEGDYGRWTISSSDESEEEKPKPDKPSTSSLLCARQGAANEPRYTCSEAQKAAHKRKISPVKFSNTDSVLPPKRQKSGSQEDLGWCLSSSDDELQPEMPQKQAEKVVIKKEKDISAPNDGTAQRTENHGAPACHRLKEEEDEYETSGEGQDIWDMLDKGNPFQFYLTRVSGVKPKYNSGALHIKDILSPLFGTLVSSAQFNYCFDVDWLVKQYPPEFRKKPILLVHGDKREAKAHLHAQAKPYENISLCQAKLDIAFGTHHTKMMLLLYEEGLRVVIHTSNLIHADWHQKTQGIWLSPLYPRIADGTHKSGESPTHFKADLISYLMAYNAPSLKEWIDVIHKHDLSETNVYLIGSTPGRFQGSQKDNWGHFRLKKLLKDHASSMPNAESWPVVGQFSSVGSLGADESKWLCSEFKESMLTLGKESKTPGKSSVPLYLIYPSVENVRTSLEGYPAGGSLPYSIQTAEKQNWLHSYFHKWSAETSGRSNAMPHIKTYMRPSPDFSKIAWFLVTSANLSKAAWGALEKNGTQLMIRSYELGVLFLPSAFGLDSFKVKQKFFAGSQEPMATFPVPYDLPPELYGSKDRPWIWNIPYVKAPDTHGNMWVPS

As for `CCCCCCN(CCCCCC)C(=O)Cc1c(-c2ccc(F)cc2)[nH]c2ccccc12`, the call in assay [1] was inactive. Moreover, the Potency result in assay [2], in [3], in assay [4], in assay [5] and in assay [6] was “inactive” in each case. The activation in assay [7] is -4% (inactive).

For the molecule `O=c1[nH]c2ccccc2c2ccccc12`, the result in [1] was inactive. For the same molecule, the Potency result in assay [2], in assay [3], in [4], in assay [5] and in assay [6] was “inactive” in each case. For the same molecule, in [7], the activation is -4.5% (inactive).

Take `c1ccc2c(c1)CC(N1CCN(c3cccc4c3OCCO4)CC1)C2`: the molecule was called inactive in [1]. The Potency entry in assay [2], in [3], in assay [4], in [5], in assay [6] and in assay [8] was “inactive” throughout. The activation in assay [7] was -3.75% (inactive). The viability change in [8] came to 3.52%.

In the case of `CCCCCCCCCCCCCCSCC(=O)O`, the call in assay [1] was inactive. Moreover, the Potency entry in assay [2], in [3], in assay [4], in [5], in assay [6] and in assay [8] was “inactive” each time. In addition, in assay [7], the activation was 0.688% (inactive). Also, the viability change in [8] was determined as 0.626%.

With `CCCCCC[C@@H]([C@@H](C)O)n1cnc2c(N)ncnc21`, in assay [1], the outcome was inactive. Besides, the Potency result in [2], in assay [3], in assay [4], in assay [5], in assay [6] and in assay [8] was “inactive” each time. Besides, in [7], the activation was 0.875% (inactive). The viability change in [8] was determined as 0.22%.

In the case of `Cc1nc(N=Nc2ccc(S(=O)(=O)O)cc2S(=O)(=O)O)c(COP(=O)(O)O)c(C=O)c1O`, the molecule was called inactive in [1]. The Potency entry in assay [2], in assay [3], in assay [4], in assay [5], in assay [6] and in assay [8] was “inactive” throughout. In addition, the Potency in assay [9] is 7.08 µM (active). Moreover, the activation in [7] was 0.938% (inactive). In addition, in assay [8], the viability change is -3.73%.

`NC(N)=NC(N)=Nc1ccccc1`: the call in [1] was inactive. In addition, the Potency result in assay [2], in assay [3], in assay [4], in assay [5], in assay [6] and in assay [8] was “inactive” throughout. Besides, the activation in assay [7] is 0.75% (inactive). Besides, the viability change in assay [8] is -4.42%.

Regarding `N[C@@H](CCC(=O)N[C@H](CSN=O)C(=O)NCC(=O)O)C(=O)O`, the call in assay [1] was inactive. The Potency result in assay [2], in assay [3], in assay [4], in [5], in assay [6] and in assay [8] was “inactive” throughout. Also, the activation in assay [7] is 1.31% (inactive). The viability change in assay [8] is 5.63%.

As to `CCn1c(=O)[nH]c2cc(Cl)c(Cl)cc21`, the molecule was called inactive in assay [1]. In addition, the Potency result in assay [2], in assay [3] and in assay [4] was “inactive” in each case.

On to `NC(N)=NC(N)=Nc1cccc(Cl)c1`, for which the call in [1] was inactive. Also, the Potency entry in assay [2], in assay [3], in [4], in [5] and in assay [6] was “inactive” in each case. The activation in assay [7] is 1.62% (inactive).

As for `O=C1NC(=O)c2cc(Nc3ccccc3)c(Nc3ccccc3)cc21`, the outcome in assay [1] was inactive. In addition, the Potency entry in [2], in [3], in assay [4] and in assay [5] was “inactive” each time. Besides, the Potency in [6] was 13 µM (active).

On to `Oc1ccc(Cn2cc[nH]c2=S)cc1`, for which the outcome in assay [1] was inactive. The Potency entry in assay [2], in [3], in assay [4], in [5], in [6] and in assay [8] was “inactive” in each case. Besides, the activation in assay [7] is 1.06% (inactive). For the same molecule, the viability change in assay [8] worked out at 0.593%.

`C/C(=C\c1ccc(C(=O)O)cc1)c1ccc2c(c1)C(C)(C)CCC2(C)C`: in assay [1], the outcome was inactive. Further, the Potency entry in [2], in [3], in assay [4], in [5] and in assay [6] was “inactive” each time. The activation in assay [7] is -6% (inactive).

As for `N#CC(C#N)=C(N)/C(C#N)=C/c1ccc(O)cc1`, the outcome in assay [1] was inactive. Also, the Potency result in assay [2], in [3], in assay [4], in [5], in assay [6] and in assay [8] was “inactive” in each case. Besides, the activation in assay [7] is 0.25% (inactive). Moreover, the viability change in assay [8] amounted to 1.78%.

As for `C#CC(N)CCC(=O)O` (centres undefined), in assay [1], the call was inactive. Besides, the Potency result in assay [2], in assay [3], in assay [4], in assay [5], in assay [6] and in assay [8] was “inactive” throughout. Besides, in assay [7], the activation is 0.625% (inactive). Also, the viability change in assay [8] was found to be 2.08%.

Consider `O=C(O)[C@H]1NCCC[C@H]1C(=O)O`, for which the molecule was called inactive in assay [1]. For the same molecule, the Potency entry in assay [2], in assay [3], in assay [4], in [5], in assay [6] and in [8] was “inactive” each time. Further, in [7], the activation was -0.188% (inactive). Besides, the viability change in [8] is 11%.

Regarding `CC(N)(C(=O)O)c1ccc(C(=O)O)cc1` (centres undefined), the molecule was classed as inactive in [1]. Further, the Potency entry in [2], in assay [3], in assay [4], in [5], in assay [6] and in [8] was “inactive” throughout. For the same molecule, the activation in assay [7] was 1.12% (inactive). Also, the viability change in [8] is 1.94%.

As for `C=C1C(=O)O[C@@H]2[C@H]3O[C@]3(C)CCC=C(C)CC[C@@H]12`, the result in assay [1] was inactive. Besides, the Potency entry in assay [2], in [3], in assay [4] and in assay [5] was “inactive” each time. Moreover, the Potency in [6] is 25.9 µM (active). In addition, the activation in [7] was -0.125% (inactive).

As to `O=c1[nH]c2cc(Cl)ccc2c(O)c1-c1ccc(Oc2ccccc2)cc1`, in assay [1], the result was inactive. Also, the Potency result in assay [2], in [3], in assay [4], in assay [5] and in [6] was “inactive” each time.

As for `COC(=O)C(C)(N)Cc1ccc(O)cc1` (centres undefined), the molecule was called inactive in assay [1]. In addition, the Potency entry in [2], in [3], in assay [4], in assay [5], in assay [6] and in assay [8] was “inactive” throughout. Moreover, in assay [7], the activation is 0.125% (inactive). Also, the viability change in assay [8] was -3.06%.

As for `CC(C)C[C@H](NC(=O)C1OC1C(=O)O)C(=O)NCCCCN=C(N)N` (some centres undefined), in assay [1], the call was inactive. Further, the Potency result in [2], in assay [3], in [4], in assay [5] and in assay [6] was “inactive” in each case. For the same molecule, in assay [7], the activation is 0% (inactive).

As to `C=C(C)C1CC=C(C(=O)O)CC1` (centres undefined), the call in [1] was inactive. The Potency result in assay [2], in [3], in assay [4], in assay [5], in assay [6] and in [8] was “inactive” each time. Besides, the activation in assay [7] is 1.12% (inactive). In addition, the viability change in assay [8] worked out at 1.77%.

As to `COc1ccc2c(c1)c(CC(=O)O)c(C)n2Cc1ccc(Cl)cc1`, the molecule was classed as inactive in assay [1]. In addition, the Potency result in assay [2], in [3], in [4], in assay [5] and in [6] was “inactive” in each case. The activation in assay [7] is -0.188% (inactive).

Regarding `COc1ccc2c(c1)c(CC(=O)O)c(C)n2C(=O)c1ccccc1`, in [1], the molecule was called inactive. The Potency result in assay [2], in assay [3], in [4], in [5] and in assay [6] was “inactive” in each case.
